N-glyco inh – N-linked glycosylation inhibition | reporter increase, % at 12.5 µM | AID 588692 | actives 0.23% (n = 360,000) | D54 ERlucT glycosylation luciferase reporter, 24 h; percent of 100 nM tunicamycin response;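 active = mean luciferase reporter signal, scaled so untreated is 0 and the glycosylation-blocking control 100, at or above a set limit in every replicate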;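 note: luciferase carries N-glycosylation sites so blocking glycosylation raises the light; 0% = median of neutral control wells and 100% = median of 100 nM tunicamycin wells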
Vif imaging – blocks HIV Vif function; HEK293T cells, Vif self-association by quenched fluorescence, imaging, 24 h; inhibition, % at 7.49 µM; actives 0.35% (n = 340,000); in the data active = inhibition above about 50%, passing the limit was not always enough
RAD54 inh – blocks human RAD54 Holliday junction branch migration; Q92698; FAM/BHQ fluorescence; actives 0.14% (n = 360,000); inhibition, % at 10.4 µM;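 active = mean normalized replicate activity at least 40 and at least half of replicates scoring 40 or more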;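 note: 0% = median of neutral control wells and 100% = median of positive control wells; inhibitors cause a drop in the FAM fluorescence signal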
Target sequence (Q92698 whole entry, looked up): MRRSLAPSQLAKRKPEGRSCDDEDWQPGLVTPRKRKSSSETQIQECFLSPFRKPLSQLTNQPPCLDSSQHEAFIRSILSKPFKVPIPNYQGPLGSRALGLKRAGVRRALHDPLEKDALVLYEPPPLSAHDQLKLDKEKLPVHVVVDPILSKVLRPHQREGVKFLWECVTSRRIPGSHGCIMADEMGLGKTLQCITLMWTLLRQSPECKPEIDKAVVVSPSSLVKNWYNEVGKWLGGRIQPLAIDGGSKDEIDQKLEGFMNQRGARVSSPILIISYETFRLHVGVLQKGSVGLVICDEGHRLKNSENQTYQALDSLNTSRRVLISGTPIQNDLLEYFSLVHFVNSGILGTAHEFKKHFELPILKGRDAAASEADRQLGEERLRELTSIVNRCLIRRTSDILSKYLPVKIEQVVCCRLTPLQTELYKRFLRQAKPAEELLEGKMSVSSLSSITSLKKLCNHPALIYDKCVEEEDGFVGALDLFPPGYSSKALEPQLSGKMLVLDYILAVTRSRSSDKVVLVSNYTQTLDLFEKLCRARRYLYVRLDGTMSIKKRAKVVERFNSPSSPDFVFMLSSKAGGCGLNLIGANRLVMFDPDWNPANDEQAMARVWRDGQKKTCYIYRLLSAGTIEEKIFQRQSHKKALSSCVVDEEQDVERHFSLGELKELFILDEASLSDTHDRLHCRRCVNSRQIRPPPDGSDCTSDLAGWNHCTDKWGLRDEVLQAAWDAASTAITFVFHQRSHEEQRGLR
ABCB6 inh 2 – inhibitors of human ABC transporter ABCB6. AID 602162. Q9NP58. actives 0.19% (n = 360,000). fluorescence ratio to DMSO, % at 10 µM. K562-ABCB6 porphyrin accumulation, flow cytometry, 1 h; active compounds read low;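 active = fluorescence ratio to DMSO below 75%, the collection mean minus 3 SD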;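 note: signal is porphyrin accumulated inside mitochondria; 100% equals median channel fluorescence of DMSO control wells; lower ratio means ABCB6 inhibition with less porphyrin fluorescence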
Myeloid diff 2 – promotes myeloid progenitor differentiation; ER-HoxA9 myeloid progenitors, lysozyme-GFP differentiation, flow cytometry; calls only at 10 µM; actives 1% (n = 360,000); AID 624256;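 active = normalized GFP-positive differentiation at or above the plate's own cutoff, the solvent-only control mean plus 3 SD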;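 note: cells exposed to compound for four days before flow analysis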
Starred values were filed as active, the others as inactive; i = inactive; ? = inconclusive; nt = no result shown; + = active, no number. Shown are actives, neighbours in structure and some others; about 1.6% of the full set was active somewhere.

SMILES	N-glyco inh	Vif imaging	RAD54 inh	ABCB6 inh 2	Myeloid diff 2
O=C(O)c1ccc(N=Cc2c(O)ccc3oc4c(c23)CCCC4)cc1	-1	-3	nt	98	i
CCC(=O)N(C)C[C@@H]1Oc2cc(-c3cccc(OC)c3)ccc2S(=O)(=O)N([C@H](C)CO)C[C@H]1C	nt	nt	-1	nt	nt
COc1ccccc1C(=O)NC(=S)/C=C1/N(C)c2ccccc2C1(C)C	-4	3	nt	723	?
C[C@@H]1CN([C@H](C)CO)C(=O)c2cc(NC(=O)CCC(F)(F)F)ccc2O[C@@H](C)CCCCO[C@H]1CN(C)Cc1ccc(Cl)c(Cl)c1	nt	nt	0	nt	nt
CC(=O)c1cccc(-c2ccnc3c2CC(C(=O)NCc2ccco2)O3)c1 (stereo unspecified)	32*	54*	-7	100	nt
CC(Cc1ccccc1)Nc1ncnc2c1ncn2C1OC(CO)C(O)C1O (stereo unspecified)	2	9	-14	96	i
CC(C)NC(=O)Nc1ccc2c(c1)C(=O)N([C@H](C)CO)C[C@@H](C)[C@H](CN(C)S(=O)(=O)c1ccc(Cl)cc1)O2	nt	nt	56*	nt	nt
C[C@@H]1CN([C@@H](C)CO)C(=O)c2cc(NC(=O)Nc3cccc4ccccc34)ccc2O[C@@H](C)CCCCO[C@H]1CN(C)C(=O)CCCN(C)C	nt	nt	14	nt	nt
Cc1ccc(C(=O)Nc2ccccc2C(=O)N2CC(C)OC(C)C2)cc1 (stereo unspecified)	46*	5	-4	91	i
NCC[C@H](O)C(=O)N[C@@H]1C[C@H](N)[C@@H](O[C@H]2O[C@H](CN)[C@@H](O)[C@H](O)[C@H]2O)[C@H](O)[C@H]1O[C@H]1O[C@H](CO)[C@@H](O)[C@H](N)[C@H]1O	1	-5	100*	101	i
COc1ccc(/C=C2\COc3ccccc3C2=O)cc1OC	36*	-3	nt	101	i
C[C@H](CO)N1C[C@H](C)[C@@H](CN(C)C(=O)Cc2cccnc2)Oc2ncc(-c3ccccc3)cc2C1=O	nt	nt	-3	nt	nt
CCOC(=O)C1=C(C)N(CCO)C(=O)NC1c1ccccc1 (stereo unspecified)	4	63*	-2	97	i
NC(=O)c1nsc(C(=O)N(Cc2ccco2)C(C(=O)NCc2ccc(F)cc2)c2ccc(O)cc2)c1N (stereo unspecified)	-2	-12	8	110	i
CCOc1ccccc1Oc1cn[nH]c1-c1ccc(OCC(=O)NN)cc1O	-1	nt	5	89	+
C=CCOC(=O)c1[nH]c2c(c1C)C(=O)CC(c1cc(OC)c(OC)c(OC)c1)C2 (stereo unspecified)	0	-15	-7	96	i
Cc1oc(-c2ccc(Cl)cc2)nc1CN1CCC(C(=O)N2CCc3ccccc3C2)CC1	-5	-2	-3	94	+
Cc1nc(C(=O)Nc2cc(Cl)ccc2Cl)nn1-c1cc(OC(C)C)c(Cl)cc1Cl	-2	-7	3	95	i
COc1cc(N2N=C(c3ccccc3)CC2c2ccccc2)c(C=O)cc1C=O (stereo unspecified)	-7	9	-23	144	i
O=C(NCC1CC1)[C@H]1[C@H](CO)[C@H]2Cn3c(ccc(-c4cccnc4)c3=O)[C@@H]1N2C(=O)C1CCCCC1	nt	nt	-2	nt	nt
C[C@@H]1CN([C@H](C)CO)C(=O)c2cc(NS(=O)(=O)c3cccs3)ccc2O[C@H]1CN(C)C(=O)Nc1ccccc1	nt	nt	4	nt	nt
C[C@H](CO)N1C[C@H](C)[C@@H](CN(C)Cc2cccnc2)Oc2cc(Br)ccc2S1(=O)=O	nt	nt	0	nt	nt
CO[C@H]1CN(C)C(=O)c2ccc(NC(=O)Nc3cc(F)ccc3F)cc2OC[C@H](C)N(C(=O)c2cnccn2)C[C@@H]1C	nt	nt	-9	nt	nt
COc1cc2c(cc1OC)CN1CCc3cc(OC)c(OC)cc3C1C2 (stereo unspecified)	-1	12	84*	108	i
O=C1/C(=C\c2ccc(Br)o2)SC(=Nc2ccccc2)N1c1ccccc1	-1	7	-4	100	+
CCC(=O)N(C)C[C@H]1Oc2cc(-c3cccc(F)c3)ccc2S(=O)(=O)N([C@@H](C)CO)C[C@@H]1C	nt	nt	-3	nt	nt
COc1ccc(OCc2cc(C(=O)NC3CCOCC3)no2)c2ccccc12	1	4	nt	106	i
O=C1Cc2c(-c3ccccc3)cc(-c3cccc(Cl)c3)nc2-c2ccccc2N1	72*	0	nt	98	i
Nc1nc(=S)c2ncn(C3OC(CO)C(O)C3O)c2[nH]1 (stereo unspecified)	66*	8	13	98	?
